According to publication PMC8384837, “Expanding the binding specificity for RNA recognition by a PUF domain”:
Numbering of substitutions follows the chain as printed.

Assays:
Assay in all cases: yeast three-hybrid, YBZ-1, SC-Leu-His + 0.5 mM 3-AT, 4 days
Details in all cases: tags: N-Gal4 AD-HA kept; label: inside an RPR1-promoter hybrid RNA with tandem MS2 sites; ssRNA
[1] = target: PUM1 PUF domain R5-RQQ (Homo sapiens, UniProt Q14671 828-1176, C1007R;R1008Q)
How it was run: (§1)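 Each repeat of the Pumilio-1 PUF domain was randomized at its three base-contacting residues, and these libraries were co-expressed from a centromeric plasmid with matching RNA elements in strain YBZ-1. After four days on SC-Leu (input) or SC-Leu-His + 0.5 mM 3-AT (selection), the repeat regions were PCR-amplified and Illumina-sequenced. The interaction score compares variant frequency between input and selection as a log change, computed in log2 with a pseudocount of 1 for absent variants.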

[2] = target: PUM1 PUF domain R5-DRR (Homo sapiens, UniProt Q14671 828-1176, C1007D;Q1011R)
How it was run: as §1

[3] = target: PUM1 PUF domain R5-TFY (Homo sapiens, UniProt Q14671 828-1176, C1007T;R1008F;Q1011Y)
How it was run: as §1

[4] = target: T1, PUM1 PUF domain R6-IYE (Homo sapiens, UniProt Q14671 828-1176, N1043I;Q1047E)
T1 sequence: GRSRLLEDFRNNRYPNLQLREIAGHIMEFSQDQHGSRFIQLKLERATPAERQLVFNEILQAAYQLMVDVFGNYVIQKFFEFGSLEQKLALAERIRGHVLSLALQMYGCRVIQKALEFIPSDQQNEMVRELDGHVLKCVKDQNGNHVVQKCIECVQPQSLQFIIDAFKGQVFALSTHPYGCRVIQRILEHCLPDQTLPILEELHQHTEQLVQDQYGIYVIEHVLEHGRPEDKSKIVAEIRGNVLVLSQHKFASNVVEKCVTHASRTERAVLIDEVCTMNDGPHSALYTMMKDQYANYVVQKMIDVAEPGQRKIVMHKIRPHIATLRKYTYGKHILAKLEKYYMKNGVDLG
How it was run: as §1

[5] = target: T2, PUM1 PUF domain R6-LYL (Homo sapiens, UniProt Q14671 828-1176, N1043L;Q1047L)
T2 sequence: T1 sequence with I216L, E220L
How it was run: as §1

[6] = target: PUM1 PUF domain R4-SRN (Homo sapiens, UniProt Q14671 828-1176, N971S;H972R;Q975N)
How it was run: as §1

[7] = target: PUM1 PUF domain R7-GCD (Homo sapiens, UniProt Q14671 828-1176, S1079G;N1080C;E1083D)
How it was run: as §1

[8] = target: T3, PUM1 PUF domain R6-EWK (Homo sapiens, UniProt Q14671 828-1176, N1043E;Y1044W;Q1047K)
T3 sequence: T1 sequence with I216E, Y217W, E220K
How it was run: as §1

[9] = target: PUM1 PUF domain R3-LRE (Homo sapiens, UniProt Q14671 828-1176, C935L;Q939E)
How it was run: as §1

[10] = target: PUM1 PUF domain R1-KRA (Homo sapiens, UniProt Q14671 828-1176, S863K;Q867A)
How it was run: as §1

## GGCUAGAACUAGUGGAUCCCCCGGCGCCCGGCGGCUCGAGCCCGGGUAAGUGUUAAUAGUCUGCAUGCCGCCGGGCGCCAUGCCUGCAGGUCGACUCUAGAAAACAUG
[1]
  binding signal: 5.69 log2 enrichment (interaction score)
[2]
  binding signal: 2.64 log2 enrichment (interaction score)

## GGCUAGAACUAGUGGAUCCCCCGGCGCCCGGCGGCUCGAGCCCGGGUAAGUGUAAAUAGUCUGCAUGCCGCCGGGCGCCAUGCCUGCAGGUCGACUCUAGAAAACAUG
[3]
  binding signal: 2.23 log2 enrichment (interaction score)
[4]
  binding signal: 2.5 log2 enrichment (interaction score)
[5]
  binding signal: 2.24 log2 enrichment (interaction score)
[6]
  binding signal: 3.38 log2 enrichment (interaction score)

## GGCUAGAACUAGUGGAUCCCCCGGCGCCCGGCGGCUCGAGCCCGGGUAAGUGAAAAUAGUCUGCAUGCCGCCGGGCGCCAUGCCUGCAGGUCGACUCUAGAAAACAUG
[5]
  binding signal: 3.54 log2 enrichment (interaction score)

## GGCUAGAACUAGUGGAUCCCCCGGCGCCCGGCGGCUCGAGCCCGGGUAAGUUUAAAUAGUCUGCAUGCCGCCGGGCGCCAUGCCUGCAGGUCGACUCUAGAAAACAUG
[7]
  binding signal: 3.51 log2 enrichment (interaction score)

## GGCUAGAACUAGUGGAUCCCCCGGCGCCCGGCGGCUCGAGCCCGGGUAAGUGGAAAUAGUCUGCAUGCCGCCGGGCGCCAUGCCUGCAGGUCGACUCUAGAAAACAUG
[8]
  binding signal: 2.84 log2 enrichment (interaction score)

## GGCUAGAACUAGUGGAUCCCCCGGCGCCCGGCGGCUCGAGCCCGGGUAAGUGUAAGUAGUCUGCAUGCCGCCGGGCGCCAUGCCUGCAGGUCGACUCUAGAAAACAUG
[9]
  binding signal: 3.1 log2 enrichment (interaction score)

## GGCUAGAACUAGUGGAUCCCCCGGCGCCCGGCGGCUCGAGCCCGGGUAAGUGUGAAUAGUCUGCAUGCCGCCGGGCGCCAUGCCUGCAGGUCGACUCUAGAAAACAUG
[1]
  binding signal: 1.47 log2 enrichment (interaction score)

## GGCUAGAACUAGUGGAUCCCCCGGCGCCCGGCGGCUCGAGCCCGGGUAAGUGUAAAUCGUCUGCAUGCCGCCGGGCGCCAUGCCUGCAGGUCGACUCUAGAAAACAUG
[10]
  binding signal: 5.03 log2 enrichment (interaction score)

## GGCUAGAACUAGUGGAUCCCCCGGCGCCCGGCGGCUCGAGCCCGGGUAAGUGUAUAUAGUCUGCAUGCCGCCGGGCGCCAUGCCUGCAGGUCGACUCUAGAAAACAUG
[6]
  binding signal: 0.7 log2 enrichment (interaction score)

## GGCUAGAACUAGUGGAUCCCCCGGCGCCCGGCGGCUCGAGCCCGGGUAAGUGUCAAUAGUCUGCAUGCCGCCGGGCGCCAUGCCUGCAGGUCGACUCUAGAAAACAUG
[1]
  binding signal: 5.36 log2 enrichment (interaction score)
[2]
  binding signal: 3.48 log2 enrichment (interaction score)
